JMJD2A Tudor inh – JMJD2A Tudor domain (human) inhibition. O75164. AlphaScreen JMJD2A-Tudor / H3K4me3 peptide binding. Potency, µM (titrated, usually from 114 µM), without a hit: at the top dose activity change, negative = inhibition, most hits filed as inhibitors. 390,000 tested, 4.4% active; further: on the % scale 0 is the no-effect control and ±100 the full control effect; nearly all actives have a fitted effect of over 50% in size
BAZ2B block – BAZ2B (human) inhibition; AlphaScreen BAZ2B-H3K14Ac peptide displacement; Potency, µM (series often up to 114 µM), for the others: at the highest dose activity change, negative = inhibition, most hits filed as inhibitors; 360,000 tested, 4.4% active; Q9UIF8; further: on the % scale 0 is the no-effect control and ±100 the full control effect; nearly all actives have a fitted effect of over 60% in size
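In this displacement format the biotinylated H3(5-23) peptide acetylated at Lys14 serves as ligand at 50 nM, with BAZ2B at 50 nM in PBS pH 7.4 containing 0.01% Tween-20. Donor and acceptor beads are 10 ug/mL final.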
GLS inh – inhibitors of human glutaminase (GLS); GLS enzymatic activity, qHTS titration; Potency, µM (highest dose often 45.5 µM), inactives show top-dose activity change, negative = inhibition, actives largely listed as inhibitors; 410,000 tested, 0.21% active; AID 624170; further: on the % scale 0 is the no-effect control and ±100 the full control effect
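Compounds were pin-transferred onto hKGA, after which L-glutamine (1 mM solution) and a detection mix of glutamate oxidase, HRP and Amplex Red were added. Initial and 30 min RT fluorescence reads were collected.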
G9a inh – G9a (human) methyltransferase inhibition; Q96KQ7; G9a H3K9 monomethylation, AlphaScreen, 2 h; Potency, µM (top dose mostly 102 µM), inactives show at the top dose activity, negative = inhibition, hits mostly inhibitors; 350,000 tested, 8.8% active; AID 504332; further: on the % scale 0 is the no-effect control and ±100 the full control effect; nearly all actives have a fitted effect of over 75% in size
Target sequence (Q96KQ7 913-1193 limits assumed): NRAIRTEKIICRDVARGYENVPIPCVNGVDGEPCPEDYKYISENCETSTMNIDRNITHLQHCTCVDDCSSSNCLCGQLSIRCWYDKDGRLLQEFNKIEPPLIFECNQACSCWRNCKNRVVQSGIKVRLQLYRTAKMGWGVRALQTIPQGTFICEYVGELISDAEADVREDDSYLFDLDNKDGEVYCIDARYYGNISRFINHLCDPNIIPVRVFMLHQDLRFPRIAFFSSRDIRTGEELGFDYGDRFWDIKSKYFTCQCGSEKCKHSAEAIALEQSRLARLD
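G9a (20 nM) preincubated 15 min RT with compounds, then 500 nM biotinylated H3K9 peptide and 20 uM SAM added; 2 h RT reaction. Monomethyl-H3K9 product detected by AlphaScreen with anti-H3K9me1 antibody, streptavidin donor and anti-rabbit IgG acceptor beads.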
HP1b chromo inh – blocks HP1-beta chromodomain binding to methylated histone tails; AlphaScreen HP1-beta / biotin-H3K9me3 peptide binding; Potency, µM (top dose mostly 114 µM), for inactives: at the top dose activity change, negative = inhibition, usual class: inhibitors; 390,000 tested, 0.56% active; further: nearly all actives have a fitted effect of over 70% in size
Target sequence (P83916 whole entry, looked up): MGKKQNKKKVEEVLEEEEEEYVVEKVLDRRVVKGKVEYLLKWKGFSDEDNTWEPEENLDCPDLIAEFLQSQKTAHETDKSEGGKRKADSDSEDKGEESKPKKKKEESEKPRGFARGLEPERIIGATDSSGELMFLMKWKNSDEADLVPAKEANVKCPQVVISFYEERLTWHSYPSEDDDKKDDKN
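HP1-beta protein (50 nM final) preincubated 30 min at room temperature with biotinylated H3(1-18)K9me3 peptide (50 nM) in PBS pH 7.4, 0.01% Tween-20, then compound added for 30 min. AlphaScreen streptavidin donor/nickel chelate acceptor beads (10 ug/mL final), 30 min dark, luminescence read.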
The depositor's hits bear a star; ? = inconclusive; . = no result shown; [ ] = remark or other dose. This is a sample that favours compounds with a hit; in the whole collection about 10% have one here. The call rests on the fitted dose curve; in most records, active means well fitted curve in the direction sought with a large enough effect; inconclusive means small, poorly fitted or top-dose-only effect, or another doubt; inactive means no such curve, though single readings can be large; an effect the other way counts as inactive or inconclusive. Potency means the concentration at half of the fitted maximal effect.

SMILES | JMJD2A Tudor inh | BAZ2B block | GLS inh | G9a inh | HP1b chromo inh
CCCCC/C=C\C/C=C\CCCCCCCC(=O)O | . | . | -9% | 31%[59 µM] | .
c1ccc(OCCn2c(-c3ccco3)nc3ccccc32)cc1 | -25% | ? | 3% | 40µM* | -6%
CC(C)(c1ccccc1)c1ccc(OCCCN2CCNCC2)cc1 | 1.1µM* | 20µM* | ? | 16µM* | ?
CC(C)C[C@H](NS(=O)(=O)c1ccc(Br)cc1)C(=O)O | 89µM* | 4% | -2% | -44% | -6%
C=CCn1c(SCC(=O)c2c(C)[nH]c3ccccc23)nnc1-c1ccncc1 | 2%[11.4 µM] | 3% | -4% | 50µM* | 25%
O=C(CNC(=O)c1ccc(C(F)(F)F)cc1)OC(C(=O)Nc1cc(C(F)(F)F)ccc1Cl)c1ccccc1 (stereo not drawn) | -19% | . | . | . | .
O=C(N/N=C/c1ccc(OC(=O)c2ccc([N+](=O)[O-])cc2)cc1)c1cccnc1 | -23% | -27% | -3% | 21% | 35%
COc1ccccc1/C=N/NC(=Nc1ccc(C)cc1)c1nc2ccccc2s1 | . | -7% | . | -10%[0.0925 µM] | .
Cc1nnc(N2C(=O)C(=O)/C(=C(/O)c3ccc4c(c3)OCCO4)C2c2ccc([N+](=O)[O-])cc2)s1 (stereo not drawn) | . | ? | . | 28µM* | .
O=C(CCN1C(=O)/C(=C\C=C\c2ccccc2)SC1=S)Nc1ccccc1C(=O)O | 45µM* | -11% | -2% | 73% | ?
COc1cccc(-c2nc(CC(=O)O)cs2)c1OC | 5%[57.1 µM] | -8% | -1% | -8%[12.7 µM] | 32%
CCOc1ccccc1C=NNC(=O)C1CC1 | -6% | . | -15% | . | 17%[57 µM]
CCCc1cnc2c(c1SCC(=O)NCc1ccc(C)cc1)c(=O)n(C)c(=O)n2C | -14% | -23% | -10% | 10µM* | 1%
CCCCN(C)S(=O)(=O)c1cc(-c2cc(C)no2)ccc1C | 64% | 68% | 0% | 30%[59 µM] | 110%
Cc1ccc(C)c(S(=O)(=O)N2CCN(C(=O)CSC(=S)N3CCCC3)CC2)c1 | -12% | 4% | 2% | 50µM* | 30%
NC(=O)C1CCN(Cc2nc3cc(C(F)(F)F)ccc3c(=O)[nH]2)CC1 | -10% | -24% | 9% | 14µM* | 26%
O=C(CSc1ccccc1C(=O)NCc1ccccc1)NC12CC3CC(CC(C3)C1)C2 | -16% | -8% | 1% | 10µM* | 26%
CCc1nc(Nc2ccc(N3CCN(C(C)=O)CC3)cc2)c2oc3ccccc3c2n1 | ? | 50µM* | 36% | ? | 0%
Cc1ccc(C(C)C)c(OCCn2ccnc2C)c1 | 1.3µM* | 50µM* | -3% | 10µM* | ?
CC1CCc2ccccc2N1CC(=O)Nc1cccc(S(=O)(=O)N2CCCC2)c1 (stereo not drawn) | ? | -35% | 31% | 20µM* | 28%
CCCCN(CCCC)S(=O)(=O)c1ccc(C(=O)Nc2nnc(COC)o2)cc1 | -10% | ? | 13% | 2%[59 µM] | 56%
O=C(c1cccc(Cl)c1)N1CCN(Cc2ccc3c(c2)OCO3)CC1 | -15% | 15% | 3% | . | 7%
COc1ccc(-c2c(C(=O)c3ccc(Br)cc3)[nH]c(N)c2C(=O)c2ccccc2)cc1OC | . | . | 3% | . | .
COc1cccc(CN(C)CCCn2cnc3c(SC)ncnc32)c1 | . | . | -2% | . | .
O=C(CN1CCN(c2ccc(O)cc2)CC1)Nc1ccc(SC(F)F)cc1 | ? | ? | 28% | 2.2µM* | -34%
SMILES | JMJD2A Tudor inh | BAZ2B block | GLS inh | G9a inh | HP1b chromo inh
Cc1ccc(C)c(CSc2ncccc2C(=O)O)c1 | -17% | -36% | 11% | 50µM* | 2%
CCOc1ccc(CC(=O)Nc2nnc3n2CCS3)cc1 | 56µM* | 11% | -15% | 29%[59 µM] | -2%[57 µM]
Cc1ccc(C)n1-c1sc2c(c1C(=O)O)CCCC2 | 22µM* | ? | 6% | 45µM* | ?
CCOC(=O)N1CCN(C(=O)CCCn2c(=S)[nH]c3ccccc3c2=O)CC1 | ? | ? | -19% | ? | 39%
CC(C)(C)c1cc(CCC(=O)N2CCC2)cc(C(C)(C)C)c1O | -6% | 89µM* | -18% | 100% | 31%
Cc1nn(C)c(Oc2cccc(Cl)c2)c1C#N | 20µM* | 8% | ? | 23% | 17%
CCCCN(C(=O)c1ccncc1)c1c(N)n(CCC)c(=O)[nH]c1=O | -8% | . | 3% | . | 22%
Cn1cnc2c(=O)oc3ccc(S(=O)(=O)Nc4ccc(F)cc4)cc3c21 | -11% | -9% | -4% | -13%[59 µM] | -17%
CC(=O)c1cccc(NC(=O)c2nc(-c3ccccc3)oc2C)c1 | -11% | -34% | 1% | -9%[59 µM] | 18%
CCOC(=O)N1CCc2c(sc3c2c(=O)n(CCc2ccccc2)c(=O)n3Cc2cc(C)ccc2C)C1 | -16% | ? | 3% | ? | 36%
O=C1CCCN1CCC1CCN(C2CC(=O)N(c3ccc(Cl)cc3)C2=O)CC1 (stereo not drawn) | -19% | -7% | 8% | 11µM* | 29%
COc1ccc(NS(=O)(=O)c2ccc(C(=O)N3CCCCCC3)cc2)cc1 | -8% | . | 15% | . | 30%[57 µM]
COC(=O)c1ccc(OCCCCN(C)Cc2ccccc2)cc1 | 32µM* | 56µM* | 1% | 10µM* | ?
S=C1Cc2ccccc2N1 | 79µM* | -35% | -4% | 4.5µM* | ?
CC(=O)NCCCN(Cc1ccc(Cl)c(Cl)c1)c1ccc(Br)cn1 | -17% | . | . | . | 20%
Cc1ccc(-c2[nH]c3cc(C(=O)NCCCn4ccnc4)ccc3c(=O)c2O)cc1 | -35% | 56µM* | 19% | 19%[59 µM] | 37%
O=C(O/N=C/c1ccc(Cl)cc1)C1CCCCC1 | 16% | 13% | -8% | 40% | 47%
O=C(NCc1ccc(Cl)cc1)C(=O)NCC(c1cccnc1)N1CCN(c2ccccc2)CC1 (stereo not drawn) | -21% | -12% | 12% | 1%[59 µM] | 12%
NC(=S)n1[nH]c(-c2ccc([N+](=O)[O-])cc2)c(N=Nc2ccc(Cl)cc2)c1=O | 63µM* | 5.6µM* | -11% | 45µM* | 8%
CCN(CC)C1CC(=O)N(c2cccc(C)c2)C1=O (stereo not drawn) | . | -1% | . | 11µM* | .
Cn1cccc1C(=O)N1CCC2(CC1)CCN(c1ccncc1)CC2 | . | . | . | -1%[12.7 µM] | .
O=C(N/N=C/C=C/c1ccco1)C(O)c1ccccc1 (stereo not drawn) | 56µM* | . | -5% | . | -6%
Cc1ccccc1-c1nc2c3c(-c4ccccc4)c(-c4ccccc4)oc3ncn2n1 | 2% | 0% | 0% | 6%[59 µM] | 50%
CC1CCCN(Cc2c(O)ccc3c2O/C(=C\c2ccco2)C3=O)C1 (stereo not drawn) | ? | ? | 103% | 3.5µM* | -10%
CC(C)Cn1c(=S)[nH]c2ccccc2c1=O | -12% | -13% | 1% | 14% | 37%
CSc1nc2c(c(=O)[nH]c(=O)n2C)n1CCCc1ccccc1 | -5% | -2% | 14% | 71µM* | 31%
O=C(Nc1ccccc1C(=O)O)c1ncn[nH]1 | -28% | ? | 5% | 10µM* | 31%
O=C(N/N=C/c1ccccn1)NC12CC3CC(CC(C3)C1)C2 | ? | -32% | 15% | . | 20%
